From PubChem BioAssay AID1259343 (VanderVen Lab, College of Veterinary Medicine, Cornell …, 2017)
Hit rate of the full screen: of about 6,200 compounds, about 2,900 (47%) were called active. No stated cut-off is given here; in the data, active means inhibition above about 50%; inactive means the rest. So high a share suggests a set chosen from earlier hits. The list shows a part of the results.

Assay: Mycobacterium tuberculosis growth inhibition, primary screen (AID 1259343)
Conditions: inhibition: at 10 µM, stronger effect = higher value; outcome: 10 uM

Structure (SMILES)	inhibition
O=C(NN=C1C(=O)c2cccc3cccc1c23)NC1CCCCC1	-1.18% (inactive)
CCNC(=O)c1ccccc1OCc1cccc(Br)c1	19.8% (inactive)
CC(C)(C)OC(=O)NCC1CCCCN1C(=O)c1cc(-c2ccccc2F)on1 (configuration not stated)	14% (inactive)
Cc1c(-c2ccccc2)sc2ncn(CC(=O)N3CCCCC3C)c(=O)c12 (configuration not stated)	48.6% (inactive)
COc1ccccc1N(C)CC(=O)NC12CC3CC(CC(C3)C1)C2	9.54% (inactive)
O=C(CCc1nnc(CCC2CCCCC2)o1)NCCc1cccnc1	41% (inactive)
O=C(CCc1ccccc1)C1CCCN(Cc2nc(CC3CC3)no2)C1 (configuration not stated)	inactive
O=c1ccc(-c2ccc(F)cc2)nn1Cc1cccc(C(F)(F)F)c1	35.1% (inactive)
Cc1ccc(-n2nc(C(=O)c3ccc(Cl)cc3)c(N)c(C#N)c2=O)cc1	94.6% (active)
COc1ccc(CCCc2n[nH]c(=S)o2)cc1	99.7% (active)
Cc1ccc(C(=O)c2ccc(CC(=O)O)n2C)cc1	52.8% (active)
Cc1nn(C)c(C)c1CCC(=O)Nc1ccc(C(C)(C)C#N)cc1	71% (active)
CNC(=O)NC(=O)C(C)Sc1nnc(Nc2ccc(C)cc2)s1 (configuration not stated)	54.2% (active)
N#CC(=Cc1ccc(Cl)cc1)c1nc(C2CC2)cs1	20.5% (inactive)
CCCC1=NN(c2nc3ccccc3s2)C(=O)C1C(C)=Nc1ccc(C(=O)OCC)cc1 (configuration not stated)	98.8% (active)
COc1cc2c(=O)[nH]c(-c3ccccn3)nc2cc1OC(F)F	43.2% (inactive)
S=c1nc[nH]c2c1nnn2Cc1ccc(Cl)cc1	78.3% (active)
Cc1ccc(S(=O)(=O)Nc2cc(C(C)C)no2)s1	43.6% (inactive)
COC(=O)c1ccc(NC(=O)CCc2ccncc2)cc1C	92.8% (active)
N#Cc1ccc(OCC(O)Cn2nnc(-c3ccc(Cl)cc3)n2)cc1 (configuration not stated)	49.3% (inactive)
C=CCc1ccc(OC(C)C(=O)Nc2ccc(OC)cc2)c(OC)c1 (configuration not stated)	30.5% (inactive)
CN(Cc1ccc(F)cc1)c1ccc(-c2nc(C3CC3)no2)cn1	27.2% (inactive)
CC(C)c1cccc(OCCOc2cccc3cccnc23)c1	58.4% (active)
CC(C)N(C(=O)/C=C/c1c(Cl)cccc1Cl)C(C)C	47.8% (inactive)
c1ccc(CCC2CCN(Cc3nc(COc4ccccc4)no3)CC2)cc1	inactive

Structure (SMILES)	inhibition
CN(C)S(=O)(=O)c1ccc(COc2cccc(Cl)c2)o1	49.6% (inactive)
Clc1ccc(OCC2CCCNC2)c2ccccc12 (configuration not stated)	77.8% (active)
O=C(NCCc1cc(Cl)cc(Cl)c1)c1ccc2c(c1)COCO2	25.3% (inactive)
CN=c1scc(-c2ccccc2F)n1N=Cc1cccc(F)c1	98.1% (active)
N#CC(=CC(Br)=Cc1ccccc1)c1nc(-c2ccccc2)cs1	82.4% (active)
Cc1c(Cl)ccc2sc(N3CCNCC3)nc12	90.2% (active)
COCCn1c(O)c(C=NNC(=O)c2cc(Cl)ccc2O)c(=O)[nH]c1=S	45.1% (inactive)
CCc1ccc(-c2noc(CSc3nnc(-c4ccc5c(c4)OCO5)o3)n2)cc1	-23.7% (inactive)
CC(SC1CCCC1)C(=O)N1CCCC1 (configuration not stated)	52.1% (active)
O=c1[nH]n2c(=O)c3ccccc3nc2c2ccccc12	86% (active)
NC(Cc1ccc(F)cc1)c1csc(Nc2nccc(C(F)(F)F)n2)n1 (configuration not stated)	66.7% (active)
CC(C)c1cccc(Nc2nnc(C(O)c3ccccc3)s2)c1 (configuration not stated)	68.4% (active)
Fc1ccc(NN=Cc2ccc(F)c(F)c2)c(F)c1	40.3% (inactive)
COCCN(CC(=O)N(Cc1ccc(F)cc1)Cc1ccco1)C(=O)N(C)C	22.5% (inactive)
CC1CCc2[nH]c3c(C(=O)NCC4CN(C)CCO4)cccc3c2C1 (configuration not stated)	39.4% (inactive)
C/C(=C/C(=O)NCCc1ccccc1F)CCc1ccccc1	23.7% (inactive)
O=C(O)/C=C/C=C/c1ccccc1	38.2% (inactive)
COc1ccc2c(=O)c3c(oc2c1)C(=O)N(c1nccs1)C3c1ccc(C(C)(C)C)cc1 (configuration not stated)	5.45% (inactive)
OCCC#Cc1ccc(CN2CCCC(Nc3ccccc3)C2)cc1 (configuration not stated)	70.9% (active)
CC1(Oc2ccccc2-c2ccno2)CCN(Cc2ccc(-c3ccccc3)o2)C1 (configuration not stated)	25.5% (inactive)
c1cnc(NCc2cccnc2N2CCc3ccccc3C2)nc1	36.6% (inactive)
Cc1ccc(NC2CCCN(C(=O)C3CCCCC3)C2)cc1C (configuration not stated)	49% (inactive)
COCCCNC(=O)c1nn(-c2ccc(F)cc2)c2ncccc12	42.3% (inactive)
COc1cccc(Nc2nc(C(N)C3CCCCC3)cs2)n1 (configuration not stated)	86.2% (active)
CC(C)c1cc(=O)[nH]c(-n2nc(-c3cccs3)cc2NC(=O)c2ccc(F)cc2F)n1	99.7% (active)

Structure (SMILES)	inhibition
COc1ccc(-c2cc(O)cc3sc(=O)oc23)cc1	69.8% (active)
OCCC#Cc1ccc(CN2CCCC(CO)(Cc3ccccc3)C2)cc1 (configuration not stated)	69.2% (active)
Cc1ccc(S(=O)(=O)Nc2nc(-c3ccc(F)c(F)c3)cs2)cc1	80.1% (active)
Cc1ccc(Cl)c2sc(N3CCNCC3)nc12	100% (active)
O=S(=O)(Nc1ccc(Br)cc1)c1ccc(Br)s1	96.8% (active)
COc1ccc(CC(=O)Nc2cc(C)nn2-c2nc(C)c(C)c(=O)[nH]2)cc1OC	100% (active)
C=CCNC(=S)Nc1ccc(Cl)c(Cl)c1	21.1% (inactive)
N=C1c2ccccc2CN1c1ccc(OC(F)(F)C(F)F)cc1	64.2% (active)
CC(c1ccc(F)cc1)N(C)C(=O)CN1CC(O)CC1c1cc(F)ccc1F (configuration not stated)	84% (active)
CCOC(=O)c1ccc(NC(=O)c2cc3cc([N+](=O)[O-])ccc3oc2=N)cc1	62.9% (active)
COc1cc(NC(=O)c2ccc(C)o2)cc(OC)c1	81.4% (active)
COc1ccc(N(C)S(=O)(=O)c2ccc(OC)c(N3CCN(C(=O)C4CCC4)CC3)c2)cc1	-12.6% (inactive)
Cc1nc(NC(=O)c2c(C)nn(CC(C)C)c2Cl)sc1C	12.5% (inactive)
O=C(NCC1CCCCO1)c1coc(COc2cccc(C(F)(F)F)c2)n1 (configuration not stated)	0.47% (inactive)
Cc1cc(OCC2CN(C(=O)c3ccc(C#N)cc3F)CCO2)ccc1Cl (configuration not stated)	5.04% (inactive)
CN(C)c1ccc(/C=C/C(=O)N(C)C2C3CC4CC(C3)CC2C4)cc1 (configuration not stated)	8.71% (inactive)
N#Cc1ccc(OS(=O)(=O)c2ccc(F)cc2)cc1	29.4% (inactive)
CCOc1ccc(-c2nnc(SCC#N)o2)cc1	-18% (inactive)
Cc1nn(-c2ccccc2)c(Cl)c1C(=O)Nc1ccccc1I	28.9% (inactive)
Oc1c(C(c2ccc(Cl)cc2)N2CCCC2)ccc2cccnc12 (configuration not stated)	92% (active)
COc1ccc(C(=O)C2CCCN(Cc3nc(-c4ccc(F)cc4)cs3)C2)c(OC)c1 (configuration not stated)	31.3% (inactive)
c1ccc2sc(CSc3nc4ccccc4s3)nc2c1	95.9% (active)
COc1ccccc1OS(=O)(=O)CCS(=O)(=O)c1ccc(Cl)cc1	33.8% (inactive)
O=C(c1ccco1)N1CCC(Cc2ccc(F)cc2)CC1	86.8% (active)
CCc1ccc(CNc2ccc(CNc3ncn[nH]3)cc2)cc1	91.1% (active)

Structure (SMILES)	inhibition
O=C(NCCc1cccc(Cl)c1)N1CCc2ccccc2C1	83.4% (active)
COc1ccc(-n2nnc3c(SCc4cccc(F)c4)ncnc32)cc1	88.2% (active)
O=c1oc2ccccc2c(O)c1C(c1ccccc1O)c1c(O)c2ccccc2oc1=O	90.2% (active)
COc1cccc(C=C2N=C(c3ccccc3OC(F)F)OC2=O)c1	86.9% (active)
C=CC(=O)Nc1cccc(Sc2nc(Nc3ccc(N4CCN(C)CC4)cc3)ncc2Cl)c1	33.2% (inactive)
N#CC(c1ccc(Cl)cc1Cl)c1cnnc2ccccc12 (configuration not stated)	-8.73% (inactive)
COC(=O)C(C)Sc1ncnc2sc(C)c(C)c12 (configuration not stated)	-21% (inactive)
Cn1ccsc1=NC(=O)CCN1c2ccccc2Sc2ccccc21	-5.61% (inactive)
NC1=NN(c2ccccc2)CC1	82.6% (active)
CC1=CC(=NNc2nc3ccccc3[nH]2)CC(C)(C)C1	24.5% (inactive)
C=C=C/C=C/C=C\Oc1ccc(CO)cc1O/C=C\C=C\C=C=C	88.7% (active)
CCCCCCc1ccc(C(=O)N2CCSC2c2ccncc2)cc1 (configuration not stated)	95.1% (active)
Clc1ccc(C2=Nn3c(nnc3C3CCCCC3)SC2)c(Cl)c1	-20.9% (inactive)
CC(C)c1cc(C(=O)N2CCOC(CCc3ccccc3)C2)no1 (configuration not stated)	56.6% (active)
CCCc1cc(Nc2ccc(NC(C)=O)cc2)n2ncc(-c3ccccc3)c2n1	-6.07% (inactive)
COc1ccc(NCc2nn(CC(=O)c3ccc(Br)cc3)c3[n+]2CCCCC3)cc1	17.7% (inactive)
Cc1oc(-n2cccc2)c(C#N)c1C(=O)NC1CCC(C)CC1 (configuration not stated)	77.2% (active)
CN=c1scc(-c2ccc(F)cc2)n1N=Cc1cccc(C(F)(F)F)c1	-44.1% (inactive)
CS(=O)(=O)N(c1ccccc1Cl)S(=O)(=O)c1ccc(Cl)c([N+](=O)[O-])c1	70.4% (active)
CCOC(=O)C1=C(O)/C(=C\c2cccc(C)n2)SC1=Nc1cccc(F)c1	-12.2% (inactive)
O=C(Nc1ccc2c(c1)CCC2)C1CCN(C(=O)OCC(F)(F)F)CC1	49.5% (inactive)
COc1ccc(OCc2nc(C#N)c(N3CCCC3)o2)cc1	-23.3% (inactive)
